This is an account of results in PubChem BioAssay.

The test system of assay [1] is Human papillomavirus type 1a protein E7 (residues 44-93). The assay can be described thus: small molecules binding HPV E7 44-93 – biochemical, small-molecule microarray, residues 44-93, 635 nm fluorescence, primary screen (AID 1108).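 Also: E7 fragment applied at 1 µg/mL in TBST for 1 h at 4 C; score combines spot fluorescence with its signal to noise ratio.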 The note with it: fluorescence 635 nm, higher = more signal.
A short description of assay [2]: hepatitis C replication reporter changes, two-sided – Huh7 cells, luciferase reporter, HCV replication inhibitor project, primary screen (AID 1109).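 Also: huh7 hepatoma cells harbouring a luciferase neomycin HCV replicon reporter; luciferase luminescence as measure of HCV replicon replication; test concentration not given here.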 The note with it: Huh7 HCV replicon luciferase reporter, 48 h; higher = more signal.
Assay [3] deals with Left-right determination factor 2 (Homo sapiens) (UniProt O00292). Briefly: small molecules binding LEFTY2 protein – biochemical, small-molecule microarray, 635 nm fluorescence scan, primary screen (AID 1110). The note with it: higher = more signal.
Sequence of Left-right determination factor 2 (Homo sapiens) (O00292 whole entry, looked up): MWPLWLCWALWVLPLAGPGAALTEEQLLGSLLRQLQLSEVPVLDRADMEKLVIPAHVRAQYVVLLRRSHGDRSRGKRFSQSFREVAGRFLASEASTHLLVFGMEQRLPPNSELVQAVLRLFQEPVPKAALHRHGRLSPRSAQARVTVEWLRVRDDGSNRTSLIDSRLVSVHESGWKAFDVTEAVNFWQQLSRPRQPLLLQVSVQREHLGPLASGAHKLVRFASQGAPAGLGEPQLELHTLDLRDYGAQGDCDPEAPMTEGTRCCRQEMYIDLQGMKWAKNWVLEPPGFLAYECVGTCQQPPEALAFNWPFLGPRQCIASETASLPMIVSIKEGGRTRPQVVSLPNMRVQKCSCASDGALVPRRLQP
In assay [4] the target is Calmodulin-1 (Homo sapiens) (UniProt P0DP23). The assay can be described thus: small molecules binding calmodulin-1 with EGTA – biochemical, small-molecule microarray, Cy5-labelled CALM1, profiling panel (AID 1111).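 Also: labelled calmodulin applied in Tris saline Tween buffer holding calcium plus EGTA and DTT.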 The note with it: Cy5-CALM1 binding fluorescence, higher = more signal.
Assay [5] shares this target. Briefly: small molecules binding Ca-loaded calmodulin-1 – biochemical, small-molecule microarray, Cy5-labelled CALM1, plus calcium, artefact control for SMM control-protein annotation, profiling panel (AID 1112).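 Also: score merges spot fluorescence with signal to noise from triplicate slides.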 The note with it: Cy5-CALM1 binding fluorescence, higher = more signal.
Assay [6] is described as follows: probe aWnt5a binding to arrayed compounds – biochemical, biotinylated probe, 635/667 nm fluorescence, primary screen (AID 1113).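 Also: score merges 667 nm fluorescence intensity with signal-to-noise per printed feature.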 The note with it: small-molecule microarray, higher = more signal.
Assay [7] in a line: probe aShh binding to arrayed compounds – biochemical, biotinylated probe, 635/667 nm fluorescence, primary screen (AID 1114).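 Also: probe is biotin-labelled aShh protein from a stem cell growth factor screen; measures binding of labelled protein to compounds printed on the slide; score merges feature fluorescence at 667 nm with signal-to-noise.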 The note with it: small-molecule microarray, higher = more signal.
Assay [8] can be described thus: probe aNog binding to arrayed compounds – biochemical, biotinylated probe, 635/667 nm fluorescence, primary screen (AID 1115).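 Also: probe is biotinylated aNog protein used at 0.15 µg/mL for 1 h at 4 C; z-score combines 667 nm fluorescence of each spot with its signal to noise.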 The note with it: small-molecule microarray, higher = more signal.
Assay [9] deals with Torsin-1A-interacting protein 1 (Homo sapiens) (UniProt Q5JTV8). The assay can be described thus: compound microarray binding of lysate hLAP1 – cell lysate, small-molecule microarray, COS7 lysate, 635/667 nm fluorescence, primary screen (AID 1116). The note with it: 635 nm fluorescence, higher = more signal.
Sequence of Torsin-1A-interacting protein 1 (Homo sapiens) (Q5JTV8 whole entry, looked up): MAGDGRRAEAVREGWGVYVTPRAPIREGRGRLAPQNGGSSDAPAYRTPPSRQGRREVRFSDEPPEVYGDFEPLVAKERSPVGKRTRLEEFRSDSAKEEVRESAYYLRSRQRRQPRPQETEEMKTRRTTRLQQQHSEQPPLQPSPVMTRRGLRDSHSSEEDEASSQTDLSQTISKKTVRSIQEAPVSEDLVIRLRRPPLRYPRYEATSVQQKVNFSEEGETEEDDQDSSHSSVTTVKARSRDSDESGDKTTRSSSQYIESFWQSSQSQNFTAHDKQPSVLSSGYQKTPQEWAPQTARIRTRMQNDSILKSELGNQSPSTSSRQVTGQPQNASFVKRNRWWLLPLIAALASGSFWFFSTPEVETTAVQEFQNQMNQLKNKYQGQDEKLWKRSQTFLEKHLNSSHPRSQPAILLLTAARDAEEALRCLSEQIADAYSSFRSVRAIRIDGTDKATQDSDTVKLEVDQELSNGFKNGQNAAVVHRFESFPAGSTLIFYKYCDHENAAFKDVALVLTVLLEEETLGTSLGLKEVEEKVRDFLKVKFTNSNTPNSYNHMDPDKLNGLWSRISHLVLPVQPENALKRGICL
In assay [10] the target is Alpha-bungarotoxin (Bungarus multicinctus) (UniProt P60615). The assay can be described thus: compounds binding labelled alpha-BTX control protein – biochemical, small-molecule microarray, Alexa647 label, 635/667 nm fluorescence, artefact control for SMM control protein annotation, profiling panel (AID 1117). The note with it: alpha-BTX-A647 binding fluorescence, higher = more signal.
Sequence of Alpha-bungarotoxin (Bungarus multicinctus) (P60615 whole entry, looked up): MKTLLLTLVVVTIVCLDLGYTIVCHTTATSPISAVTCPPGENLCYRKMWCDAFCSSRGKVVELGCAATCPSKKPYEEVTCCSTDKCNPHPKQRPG

Another assay deals with Albumin (Bos taurus) (UniProt P02769). The assay can be described thus: compounds binding labelled BSA control protein – biochemical, small-molecule microarray, Alexa647 label, 635/667 nm fluorescence, artefact control for SMM control protein annotation, profiling panel (AID 1118).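 Also: score merges 667 nm emission intensity and signal-to-noise per printed compound spot.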 The note with it: BSA-A647 binding, fluorescence 635 nm, higher = more signal.
Sequence of Albumin (Bos taurus) (P02769 whole entry, looked up): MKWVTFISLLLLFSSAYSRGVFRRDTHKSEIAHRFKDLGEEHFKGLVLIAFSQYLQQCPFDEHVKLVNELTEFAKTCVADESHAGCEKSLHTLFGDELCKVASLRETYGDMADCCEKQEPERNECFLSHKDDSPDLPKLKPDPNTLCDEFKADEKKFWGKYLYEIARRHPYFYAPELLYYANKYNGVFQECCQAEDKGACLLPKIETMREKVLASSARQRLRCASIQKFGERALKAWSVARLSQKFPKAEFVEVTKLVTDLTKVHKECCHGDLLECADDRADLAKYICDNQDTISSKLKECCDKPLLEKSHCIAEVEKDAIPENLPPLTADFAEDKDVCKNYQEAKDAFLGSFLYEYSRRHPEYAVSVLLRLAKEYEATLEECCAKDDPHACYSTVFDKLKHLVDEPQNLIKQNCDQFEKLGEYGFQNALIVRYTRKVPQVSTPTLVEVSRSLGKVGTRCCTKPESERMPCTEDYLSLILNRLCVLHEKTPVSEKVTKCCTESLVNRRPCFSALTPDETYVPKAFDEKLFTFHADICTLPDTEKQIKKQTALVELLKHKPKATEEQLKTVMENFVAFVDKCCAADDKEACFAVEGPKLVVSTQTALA
The nature of assay [11]: probe aXIP binding to arrayed compounds – biochemical, NeuroSMM set, 635/667 nm fluorescence, primary screen (AID 1119).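 Also: probe is the protein aXip251-270 applied at 1 µg/mL to compound-printed slides; binding of probe to printed compounds measured as 667 nm fluorescence plus signal to noise.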 The note with it: small-molecule microarray, higher = more signal, called active from +8 up or from −8 down.
The nature of assay [12]: probe aNOTCH3 binding on compound microarray – biochemical, small-molecule microarray, 635/667 nm fluorescence, primary screen (AID 1120).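 Also: probe is a biotin-tagged antibody raised against NOTCH3 rather than NOTCH3 protein; score merges spot fluorescence near 667 nm with spot signal to noise.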 The note with it: higher = more signal.
The nature of assay [13]: probe aNOTCH2 binding on compound microarray – biochemical, small-molecule microarray, 635/667 nm fluorescence, primary screen (AID 1121).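 Also: score merges feature fluorescence read at 667 nm with its signal to noise.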 The note with it: higher = more signal.
The target in assay [14] is Carbonic anhydrase 2 (Homo sapiens) (UniProt P00918). Briefly: compounds binding carbonic anhydrase 2 – biochemical, small-molecule microarray, Alexa647-labelled CAII, profiling panel (AID 1122). The note with it: CAII-A647 binding fluorescence, higher = more signal.
A short description of assay [15]: COS7 lysate on small-molecule microarray, probe aHis, 635 nm (AID 1123).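 Also: z-score combines 667nm fluorescence intensity with signal-to-noise per printed compound spot.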 The note with it: COS7 cell lysate, fluorescence, higher = more signal.
Assay [16] can be described thus: probe aLAP1 signal on lysate-treated microarray – cell lysate, small-molecule microarray, COS7 lysate, primary screen (AID 1124).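 Also: lysate comes from COS7 cells expressing LAP1 and is applied at 0.3 µg/mL; score merges spot fluorescence near 667 nm with signal-to-noise over triplicate slides.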 The note with it: probe aLAP1, fluorescence, higher = more signal.
The subject of a further assay is Sam68 (KHDRBS1). The assay can be described thus: compounds binding KHDRBS1 protein – biochemical, small-molecule microarray, 635 nm fluorescence, primary screen (AID 1125).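 Also: score merges 667 nm channel intensity with signal to noise over triplicate slides.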 The note with it: higher = more signal.
Assay [17] concerns Chordin-like protein 2 (CHRDL2). Briefly: compounds binding chordin-like 2 – biochemical, small-molecule microarray, 635 nm fluorescence, primary screen (AID 1126).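 Also: printed compound slides probed with Chrdl2 protein at 4 µg/mL for 1 h at 4 C; score merges 667 nm emission intensity with signal to noise over three replicate slides.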 The note with it: fluorescence 635 nm, higher = more signal.
Assay [18] deals with Concanavalin-A (Canavalia ensiformis) (UniProt P02866). The assay can be described thus: compounds binding concanavalin A lectin – biochemical, small-molecule microarray, Alexa647 label, 635 nm, artefact control for SMM control protein annotation, primary screen (AID 1127).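 Also: z combines 667 nm emission intensity with signal-to-noise across three replicate slides.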 The note with it: ConA-A647 binding fluorescence, higher = more signal.
Sequence of Concanavalin-A (Canavalia ensiformis) (P02866 whole entry, looked up): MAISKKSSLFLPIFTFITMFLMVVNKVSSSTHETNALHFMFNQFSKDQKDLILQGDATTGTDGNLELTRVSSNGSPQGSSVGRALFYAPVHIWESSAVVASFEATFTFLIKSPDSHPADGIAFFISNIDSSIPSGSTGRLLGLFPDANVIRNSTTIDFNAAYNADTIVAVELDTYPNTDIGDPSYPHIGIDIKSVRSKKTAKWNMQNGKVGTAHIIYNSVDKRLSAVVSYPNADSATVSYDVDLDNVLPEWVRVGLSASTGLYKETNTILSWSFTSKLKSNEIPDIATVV

Activity calls are given as the source filed them.

In the case of `C[N+](C)(C)CCCC[C@@H]1NC(=O)[C@@H]2C[C@H](C(=O)NCCCCCN)[C@H](c3ccc(O)cc3)N2C1=O`, the composite z-score in [1] is 1.34; in [3] it was 1.24; in assay [4] it was 2.08; in assay [5], 1.12; in assay [6] it was 0.0775; in assay [7] it was -0.167. Also, the composite z-score in assay [8] came to 1.57; in [9], 1.29; in assay [10] it was 2.13; with Albumin (Bos taurus), 0.877; in [12], 0.363; in assay [13], 0.154. Further, the composite z-score is 0.72 in [14]; 1.53 in assay [15]; 1.02 in assay [16]; 1.19 in the assay on Sam68 (KHDRBS1); 0.248 in [17]; 1.15 in assay [18]. Moreover, the z-score in [2] turned out to be 0.0633. Also, the composite Z-score in assay [11] was 1.01 (inactive).
Turning to `NC(=O)[C@@H]1[C@H]2C(=O)O[C@H](c3ccccc3)[C@H](c3ccccc3)N2[C@H](c2ccc(O)cc2)[C@@]12C(=O)Nc1ccc(C#CC3=CCCCC3)cc12`, the composite z-score in assay [1] is 1.42; in [3], -0.585; in [4], 0.573; in [5] it was 0.199; in [6] it was 0.065; in assay [7] it was 1.78. For the same compound, the composite z-score in assay [8] is 1.01; in assay [9], 0.453; in [10], 0.334; with Albumin (Bos taurus) it was 0.299; in [12] it was 0.81; in assay [13], -0.117. For the same compound, the composite z-score in assay [14] was 0.411; in assay [15] it was 2; in assay [16], 0.331; with Sam68 (KHDRBS1), 0.449; in assay [17], -0.0967; in [18], 0.426. This compound also had a z-score in assay [2] of -3.23. Further, the composite Z-score in assay [11] is 1.1 (inactive).
Take `CO[C@H]1O[C@H](CO)[C@@H](OC(=O)Nc2ccccc2)[C@@H]2OC(=O)[C@@H](Cc3ccc4ccccc4c3)C/C=C/C[C@H](Cc3ccc4ccccc4c3)C(=O)O[C@@H]12`: the composite z-score in assay [1] is 0.601; in assay [3], 0.0985; in assay [4] it was 0.697; in assay [5] it was -0.56; in [6], -0.006; in assay [7] it was -0.237. In addition, the composite z-score in assay [8] was 1.3; in [9], 1.72; in assay [10], 0.322; with Albumin (Bos taurus), 0.615; in [12], -0.0371; in assay [13] it was -0.146. Besides, the composite z-score worked out at 0.324 in assay [14]; 1.38 in assay [15]; 0.313 in [16]; 1.21 in the assay with Sam68 (KHDRBS1); 0.34 in assay [17]; 0.983 in assay [18]. Further, the z-score in assay [2] is -2.92. Further, the composite Z-score in assay [11] is 1.08 (inactive).
For the compound `COC(=O)[C@@]1(Cc2ccc(OC)cc2)[C@H]2c3cc(C(=O)N4CCCC4)n(CCSCCO)c3C[C@H]2CN1C(=O)c1ccccc1`, the composite z-score in assay [1] is 1.37; in [3], -0.641; in assay [4] it was 1.66; in assay [5], 0.644; in assay [6], 0.151; in assay [7], 0.0039. The composite z-score in [8] stood at 2.04; in [9], 1.01; in assay [10], 1.22; with Albumin (Bos taurus), 0.905; in assay [12] it was 0.211; in assay [13], 0.0312. For the same compound, the composite z-score in [14] was 0.678; in assay [15] it was 3.24; in assay [16], 0.247; with Sam68 (KHDRBS1), 0.657; in assay [17] it was -0.633; in assay [18], 0.941. The compound also came in with a z-score in assay [2] of -1.48. Also, in assay [11], the composite Z-score was 0.228 (inactive).
On to `COC(=O)[C@@]1(Cc2ccc(OC)cc2)[C@H]2c3cc(C(=O)N4CCCC4)n(CCc4ccc(O)c(O)c4)c3C[C@H]2CN1C(=O)c1ccccc1`, for which the composite z-score in [1] is -1.4; in assay [3] it was -0.618; in assay [4] it was 1.39; in assay [5] it was 0.679; in [6], -0.0057; in [7], -0.0977. In addition, the composite z-score was found to be 1.12 in assay [8]; 2.24 in assay [9]; 0.0407 in assay [10]; 0.881 in the assay with Albumin (Bos taurus); 0.144 in assay [12]; 0.336 in assay [13]. The composite z-score was 0.79 in assay [14]; 3.42 in [15]; 0.932 in [16]; -0.0777 in the assay with Sam68 (KHDRBS1); -0.237 in assay [17]; 0.0245 in assay [18]. The same compound displayed a z-score in assay [2] of -1.1. Further, the composite Z-score in assay [11] was -0.2 (inactive).
